Measurements taken from paper PMC7862700, “An all-to-all approach to the identification of sequence-specific readers for epigenetic DNA modifications on cytosine”.

How the values were obtained:
Test in all cases: DAPPL (digital affinity profiling via proximity ligation, sequencing); 10 mM Tris-HCl pH 7.5, 50 mM NaCl, 1 mM DTT, 4% glycerol, room temperature, 30 min; GST-TFs on glutathione beads, 16-mer random dsDNA library, 0.1% formaldehyde crosslink after washing; high values mean tight binding
Details in all cases: protein: recombinant; tags: N-terminal GST; dsDNA, one strand shown
[1] = molecular target: T1, ERF (Homo sapiens, UniProt P50548 1-548)
T1 sequence: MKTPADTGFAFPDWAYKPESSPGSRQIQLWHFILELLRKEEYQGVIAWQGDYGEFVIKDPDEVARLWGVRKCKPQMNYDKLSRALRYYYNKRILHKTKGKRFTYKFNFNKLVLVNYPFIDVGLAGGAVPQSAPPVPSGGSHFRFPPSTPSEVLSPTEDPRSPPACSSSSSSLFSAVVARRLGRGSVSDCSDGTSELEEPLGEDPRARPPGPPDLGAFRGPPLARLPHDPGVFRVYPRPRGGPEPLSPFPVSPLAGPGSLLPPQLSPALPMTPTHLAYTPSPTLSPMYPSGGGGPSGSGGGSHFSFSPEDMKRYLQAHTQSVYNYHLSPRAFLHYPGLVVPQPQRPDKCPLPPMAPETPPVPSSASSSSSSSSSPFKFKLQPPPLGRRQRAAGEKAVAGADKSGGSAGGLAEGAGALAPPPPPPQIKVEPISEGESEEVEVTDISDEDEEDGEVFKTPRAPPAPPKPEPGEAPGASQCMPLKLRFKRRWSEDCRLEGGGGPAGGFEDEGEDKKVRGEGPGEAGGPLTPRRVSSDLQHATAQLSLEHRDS
Outline: (§1)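 After expression in yeast as GST fusions, human transcription factors were bound to glutathione beads, DNA-barcoded and mixed with a tag-only sample. The pools were incubated with 200 nmole of a 16-mer random double-stranded DNA library in Tris/NaCl/DTT/glycerol buffer (30 min, room temperature), washed and crosslinked with 0.1% formaldehyde. Proximity ligation with BsaI/T4 ligase ran for 1 h at 37 °C, before PCR amplification and sequencing on an Illumina NextSeq500. Binding signal is a hexamer's read frequency for a factor divided by its frequency for the tag-only sample.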

[2] = molecular target: T2, ETV3L (Homo sapiens, UniProt Q6ZN32 1-361)
T2 sequence: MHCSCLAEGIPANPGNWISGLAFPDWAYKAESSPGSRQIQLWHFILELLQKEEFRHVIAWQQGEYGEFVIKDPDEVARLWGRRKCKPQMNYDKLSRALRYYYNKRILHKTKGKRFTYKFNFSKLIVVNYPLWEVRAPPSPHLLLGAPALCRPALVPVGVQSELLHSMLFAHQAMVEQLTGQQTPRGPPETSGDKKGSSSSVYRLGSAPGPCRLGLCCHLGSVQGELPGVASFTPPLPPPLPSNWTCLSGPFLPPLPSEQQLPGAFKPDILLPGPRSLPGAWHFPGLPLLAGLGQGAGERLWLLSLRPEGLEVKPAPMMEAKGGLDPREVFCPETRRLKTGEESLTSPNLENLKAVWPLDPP
Outline: as §1

[3] = molecular target: T3, ETS2 (Homo sapiens, UniProt P15036 1-469)
T3 sequence: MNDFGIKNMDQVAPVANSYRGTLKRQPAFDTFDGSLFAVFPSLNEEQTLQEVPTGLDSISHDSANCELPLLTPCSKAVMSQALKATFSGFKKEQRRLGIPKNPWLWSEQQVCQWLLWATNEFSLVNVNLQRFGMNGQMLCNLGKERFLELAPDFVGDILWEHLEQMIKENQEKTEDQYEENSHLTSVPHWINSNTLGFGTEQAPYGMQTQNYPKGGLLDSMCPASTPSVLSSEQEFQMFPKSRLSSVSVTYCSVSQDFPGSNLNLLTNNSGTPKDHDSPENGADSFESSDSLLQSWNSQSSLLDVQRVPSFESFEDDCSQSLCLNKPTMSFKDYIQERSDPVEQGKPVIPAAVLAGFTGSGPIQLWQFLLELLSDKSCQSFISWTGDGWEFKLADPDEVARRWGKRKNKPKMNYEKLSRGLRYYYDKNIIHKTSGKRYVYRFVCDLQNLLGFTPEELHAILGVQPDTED
Outline: as §1

[4] = molecular target: T4, SPDEF (Homo sapiens, UniProt O95238 1-335)
T4 sequence: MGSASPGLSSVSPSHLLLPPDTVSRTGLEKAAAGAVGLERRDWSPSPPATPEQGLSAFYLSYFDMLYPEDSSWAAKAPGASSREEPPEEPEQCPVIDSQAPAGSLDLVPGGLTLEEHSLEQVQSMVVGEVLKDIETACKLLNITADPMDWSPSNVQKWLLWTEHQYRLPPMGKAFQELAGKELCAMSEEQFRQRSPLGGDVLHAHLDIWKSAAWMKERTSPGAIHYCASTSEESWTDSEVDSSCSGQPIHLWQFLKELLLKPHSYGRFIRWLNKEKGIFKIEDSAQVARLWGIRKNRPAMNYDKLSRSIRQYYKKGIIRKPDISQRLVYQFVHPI
Outline: as §1

[5] = molecular target: T5, ETV7 (Homo sapiens, UniProt Q9Y603 1-341)
T5 sequence: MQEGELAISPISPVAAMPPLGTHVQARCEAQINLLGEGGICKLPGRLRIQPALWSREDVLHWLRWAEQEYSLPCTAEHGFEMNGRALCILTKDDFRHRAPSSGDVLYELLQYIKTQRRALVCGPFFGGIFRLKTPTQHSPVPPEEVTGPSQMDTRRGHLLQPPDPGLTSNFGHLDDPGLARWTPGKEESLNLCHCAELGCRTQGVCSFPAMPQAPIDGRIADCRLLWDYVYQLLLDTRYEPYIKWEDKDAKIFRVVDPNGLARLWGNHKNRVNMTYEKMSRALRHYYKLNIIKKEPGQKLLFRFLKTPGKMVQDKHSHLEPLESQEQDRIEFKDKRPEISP
Outline: as §1

[6] = molecular target: T6, ELF5 (Homo sapiens, UniProt Q9UKW6-2 1-255)
T6 sequence: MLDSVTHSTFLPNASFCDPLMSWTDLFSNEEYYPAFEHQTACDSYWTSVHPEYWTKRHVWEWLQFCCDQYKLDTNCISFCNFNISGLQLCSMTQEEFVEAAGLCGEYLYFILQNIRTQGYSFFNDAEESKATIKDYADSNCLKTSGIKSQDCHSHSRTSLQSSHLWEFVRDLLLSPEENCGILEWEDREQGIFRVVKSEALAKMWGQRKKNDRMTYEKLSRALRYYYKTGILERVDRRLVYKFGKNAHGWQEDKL
Outline: as §1

[7] = molecular target: T7, ETV3 (Homo sapiens, UniProt P41162-2 1-143)
T7 sequence: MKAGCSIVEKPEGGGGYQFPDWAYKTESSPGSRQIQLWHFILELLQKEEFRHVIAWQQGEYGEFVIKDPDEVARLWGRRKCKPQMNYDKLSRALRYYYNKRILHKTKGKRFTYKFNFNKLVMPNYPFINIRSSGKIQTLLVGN
Outline: as §1

[8] = molecular target: ETV6 (Homo sapiens, UniProt P41212 1-452)
Outline: as §1

ETV6, sequence (P41212 whole entry): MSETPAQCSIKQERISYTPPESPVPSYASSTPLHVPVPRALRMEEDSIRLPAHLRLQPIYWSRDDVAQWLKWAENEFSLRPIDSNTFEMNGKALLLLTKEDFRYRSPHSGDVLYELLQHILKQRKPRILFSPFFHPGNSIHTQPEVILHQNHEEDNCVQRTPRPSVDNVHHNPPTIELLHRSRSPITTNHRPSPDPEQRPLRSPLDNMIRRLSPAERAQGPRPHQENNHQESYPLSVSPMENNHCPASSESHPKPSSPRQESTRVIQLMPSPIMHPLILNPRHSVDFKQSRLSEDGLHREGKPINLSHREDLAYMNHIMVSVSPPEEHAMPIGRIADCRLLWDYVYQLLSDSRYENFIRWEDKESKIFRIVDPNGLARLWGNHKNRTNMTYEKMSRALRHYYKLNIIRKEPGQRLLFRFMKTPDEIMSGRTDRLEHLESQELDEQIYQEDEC

Sequence | binding signal [1] | binding signal [2] | binding signal [3] | binding signal [4] | binding signal [5] | binding signal [6] | binding signal [7] | binding signal [8]
TATTTC | 1.86 fold enrichment (6-mer frequency, TF over GST control) | 2.06 fold enrichment (6-mer frequency, TF over GST control) | 2.23 fold enrichment (6-mer frequency, TF over GST control) | 2 fold enrichment (6-mer frequency, TF over GST control) | 2.2 fold enrichment (6-mer frequency, TF over GST control) | 2.66 fold enrichment (6-mer frequency, TF over GST control) | 2.23 fold enrichment (6-mer frequency, TF over GST control) | 2.54 fold enrichment (6-mer frequency, TF over GST control)
ATATTG | 1.31 fold enrichment (6-mer frequency, TF over GST control) | 1.41 fold enrichment (6-mer frequency, TF over GST control) | 1.36 fold enrichment (6-mer frequency, TF over GST control) | 1.43 fold enrichment (6-mer frequency, TF over GST control) | 1.33 fold enrichment (6-mer frequency, TF over GST control) | 1.34 fold enrichment (6-mer frequency, TF over GST control) | 1.35 fold enrichment (6-mer frequency, TF over GST control) | 1.42 fold enrichment (6-mer frequency, TF over GST control)
CATCGA | 1.16 fold enrichment (6-mer frequency, TF over GST control) | 1.21 fold enrichment (6-mer frequency, TF over GST control) | 1.15 fold enrichment (6-mer frequency, TF over GST control) | 1.04 fold enrichment (6-mer frequency, TF over GST control) | 1.13 fold enrichment (6-mer frequency, TF over GST control) | 1.05 fold enrichment (6-mer frequency, TF over GST control) | 1.08 fold enrichment (6-mer frequency, TF over GST control) | 1.01 fold enrichment (6-mer frequency, TF over GST control)
CCTTCG | 1.36 fold enrichment (6-mer frequency, TF over GST control) | 1.36 fold enrichment (6-mer frequency, TF over GST control) | 1.3 fold enrichment (6-mer frequency, TF over GST control) | 1.33 fold enrichment (6-mer frequency, TF over GST control) | 1.38 fold enrichment (6-mer frequency, TF over GST control) | 1.24 fold enrichment (6-mer frequency, TF over GST control) | 1.12 fold enrichment (6-mer frequency, TF over GST control) | 1.31 fold enrichment (6-mer frequency, TF over GST control)
TTTGGT | 1.49 fold enrichment (6-mer frequency, TF over GST control) | 1.36 fold enrichment (6-mer frequency, TF over GST control) | 1.43 fold enrichment (6-mer frequency, TF over GST control) | 1.28 fold enrichment (6-mer frequency, TF over GST control) | 1.45 fold enrichment (6-mer frequency, TF over GST control) | 1.4 fold enrichment (6-mer frequency, TF over GST control) | 1.39 fold enrichment (6-mer frequency, TF over GST control) | 1.36 fold enrichment (6-mer frequency, TF over GST control)
CTGACA | 1.21 fold enrichment (6-mer frequency, TF over GST control) | 1.34 fold enrichment (6-mer frequency, TF over GST control) | 1.22 fold enrichment (6-mer frequency, TF over GST control) | 1.24 fold enrichment (6-mer frequency, TF over GST control) | 1.37 fold enrichment (6-mer frequency, TF over GST control) | 1.26 fold enrichment (6-mer frequency, TF over GST control) | 1.24 fold enrichment (6-mer frequency, TF over GST control) | 1.24 fold enrichment (6-mer frequency, TF over GST control)
TAGCAA | 1.28 fold enrichment (6-mer frequency, TF over GST control) | 1.22 fold enrichment (6-mer frequency, TF over GST control) | 1.26 fold enrichment (6-mer frequency, TF over GST control) | 1.23 fold enrichment (6-mer frequency, TF over GST control) | 1.25 fold enrichment (6-mer frequency, TF over GST control) | 1.23 fold enrichment (6-mer frequency, TF over GST control) | 1.34 fold enrichment (6-mer frequency, TF over GST control) | 1.29 fold enrichment (6-mer frequency, TF over GST control)
